From PubChem BioAssay
Active and inactive are the calls of the source. Unless noted, how the calls were made is not given here.

Tests used:
[1] = system: XIP peptide (Xip251-270) binding; test: XIP fragment 251-270 binding compounds – biochemical, small-molecule microarray, fluorescence 635/667 nm, 0.1 µg/mL protein, primary screen (AID 1182); conditions: fluorescent protein binding, 635 nm, higher = more signal, called active from +8 up or from −8 down
[2] = system: XIP peptide (Xip251-270); test: compounds binding XIP fragment 251-270 – biochemical, small-molecule microarray, fluorescence 635/667 nm, 0.5 µg/mL protein, primary screen (AID 1183); conditions: fluorescence 635 nm, higher = more signal
[3] = blood-stage malaria parasite viability loss – strain 3D7, DAPI fluorescence, 100 nL, primary screen (AID 1184);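 further: parasites grown inside human red blood cells in medium with human serum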; conditions: P. falciparum 3D7 growth, 3 d, higher = more signal
[4] = target: Homeobox protein Hox-A13 (Mus musculus) (UniProt Q62424); test: disruptors of Hoxa13 oligonucleotide interaction – biochemical, fluorescence polarization, labeled oligonucleotide, primary screen (AID 1185); conditions: Hoxa13:DNA binding, 15 min, higher = more signal, called active from +8 up or from −8 down
[5] = blockers of DNA damage checkpoint Chk1 activation – imaging, HeLa, hydroxyurea, phospho-Chk1 antibody, percent positive cells, primary screen (AID 1186); conditions: hydroxyurea-induced phospho-Chk1 immunofluorescence imaging, higher = more signal
[6] = blockers of DNA damage checkpoint Chk1 activation – imaging, HeLa, hydroxyurea, phospho-Chk1 nuclear intensity, primary screen (AID 1187); conditions: hydroxyurea-induced phospho-Chk1 immunofluorescence imaging, higher = more signal

Chain of Homeobox protein Hox-A13 (Mus musculus) (Q62424 whole entry, looked up): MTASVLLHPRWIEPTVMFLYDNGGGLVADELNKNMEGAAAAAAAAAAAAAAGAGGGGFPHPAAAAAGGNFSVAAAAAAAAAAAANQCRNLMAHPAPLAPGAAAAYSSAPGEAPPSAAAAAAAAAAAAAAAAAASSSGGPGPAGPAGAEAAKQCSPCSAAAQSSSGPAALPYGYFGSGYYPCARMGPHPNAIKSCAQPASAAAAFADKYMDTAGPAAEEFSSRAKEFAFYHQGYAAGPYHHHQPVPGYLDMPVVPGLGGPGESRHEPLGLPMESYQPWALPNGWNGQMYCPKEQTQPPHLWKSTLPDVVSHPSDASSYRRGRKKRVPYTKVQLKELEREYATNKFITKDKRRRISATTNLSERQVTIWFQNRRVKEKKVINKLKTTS

SMILES	composite z-score [1]	composite z-score [2]	z-score [3]	z-score [4]	z-score [5]	z-score [6]
O=C(NCc1ccccc1)[C@@H]1c2ccccc2C(=O)N(Cc2ccc(OC(F)(F)F)cc2)[C@H]1c1ccc(CO)cc1	-0.304 (inactive)	0.56	-0.655	-2.53 (inactive)	0.0188 (inactive)	0.243 (inactive)
COc1ccc([Si](C)(C)[C@H]2[C@H](CC(=O)N3Cc4ccccc4C[C@H]3CO)O[C@@]3(C(=O)N(c4ccccc4)c4ccccc43)[C@@H]2C)cc1	0.065 (inactive)	0.765	-2.01	-5.4 (inactive)	-0.447 (inactive)	-0.786 (inactive)
C=CCC(OC(C)=O)[C@@H]1[C@@H](N(Cc2ccc(-c3ccccc3)cc2)C(=O)c2cccc3ccccc23)c2cc(OCCCO)ccc2N1C(=O)Cc1ccc(OC)cc1 (stereo partly drawn)	0.15 (inactive)	-0.686	-1.38	-1.88 (inactive)	-0.066 (inactive)	0.0017 (inactive)
CCCCC(O)C1C=CC2C(=O)N(c3ccccc3)C(=O)C2N1Nc1ccccc1 (stereo not drawn)	0.145 (inactive)	0.137	-0.0871	-4.11 (inactive)	0.385 (inactive)	0.283 (inactive)
O=C1O[C@@H](c2ccccc2)[C@@H](c2ccccc2)N2[C@@H](c3ccc(OCCO)cc3)[C@]3(C(=O)Nc4ccc(C#CCCO)cc43)[C@@H](C(=O)O)[C@H]12	0.901 (inactive)	0.443	0.612	-5.86 (inactive)	-0.368 (inactive)	-0.451 (inactive)
O=C(N1CCOCC1)[C@@]1(Cc2ccccc2)COC(c2ccc(OCCCO)cc2)=N1	0.509 (inactive)	0.52	-1.99	-5.19 (inactive)	-0.42 (inactive)	-0.504 (inactive)
O=C1C2C=CC(C(O)c3ccc([N+](=O)[O-])cc3)N(Nc3ccccc3F)C2C(=O)N1c1ccccc1 (stereo not drawn)	0.946 (inactive)	0.679	-0.111	-3.41 (inactive)	0.8 (inactive)	-0.314 (inactive)
COCCCNC(=O)[C@@]1(CCS(=O)(=O)c2ccccc2)COC(c2ccc(OCCCO)cc2)=N1	1.85 (inactive)	-0.227	0.264	-4.7 (inactive)	0.103 (inactive)	0.103 (inactive)
C=CCNC(=O)[C@H]1[C@@H]2C(=O)O[C@@H](c3ccccc3)[C@@H](c3ccccc3)N2[C@@H](c2ccc(OCCO)cc2)[C@]12C(=O)Nc1ccc(C#CC3(O)CCCCCC3)cc12	0.38 (inactive)	0.821	-2.09	-1.83 (inactive)	0.541 (inactive)	1.15 (inactive)
COCCOC(=O)N1C(=O)[C@@]2(c3ccccc31)[C@H](c1ccc(O)cc1)N1[C@H](c3ccccc3)[C@H](c3ccccc3)OC(=O)[C@H]1[C@@H]2C(=O)N1CCCCCCC1	4.66 (inactive)	0.91	-1.01	0.899 (inactive)	-0.0437 (inactive)	0.157 (inactive)
C[N+](C)(C)CCCCNC(=O)[C@H]1C[C@H]2C(=O)N[C@@H](Cc3ccccc3)C(=O)N2[C@H]1c1cccc(OCCO)c1	0.875 (inactive)	0.696	-0.352	-3.44 (inactive)	0.88 (inactive)	0.461 (inactive)
COC(=O)C(CC#Cc1ccc2c(c1)[C@]1(C(=O)N2)[C@H](c2ccccc2OCCO)N2[C@H](c3ccccc3)[C@H](c3ccccc3)OC(=O)[C@H]2[C@@H]1C(=O)N1CCc2cc(OC)c(OC)cc2C1)C(=O)OC	-0.19 (inactive)	0.621	-2.19	3.17 (inactive)	-0.0586 (inactive)	-0.139 (inactive)
COC(=O)c1cccc([C@H]2OC(=CC(=O)OC(C)C)C[C@@H](c3cccc(C(=O)OC)c3)O2)c1	0.308 (inactive)	0.713	-0.832	-4.13 (inactive)	-0.504 (inactive)	-1.39 (inactive)
CC1CC/C=C\[C@H]2OC34C=CCN(Cc5ccccc5)C(=O)[C@H]3N(CCCCCCO)C(=O)[C@@H]4C2C(=O)O1 (stereo partly drawn)	1.32 (inactive)	-0.367	-0.147	-5.85 (inactive)	0.0339 (inactive)	0.0311 (inactive)
CCOC(=O)C1=CC[C@@H](c2ccccc2)N(S(=O)(=O)c2ccc(C)cc2)[C@H]1c1ccccc1I	-0.0622 (inactive)	0.77	-2.07	-1.19 (inactive)	0.0035 (inactive)	-0.763 (inactive)
C=CCC(OC(C)=O)[C@@H]1[C@@H](N(Cc2ccc(-c3cccc(C(F)(F)F)c3)o2)C(=O)c2ccc(-c3ccccc3)cc2)c2cc(OCCCO)ccc2N1C(=O)c1ccc2ccccc2c1 (stereo partly drawn)	0.405 (inactive)	-0.378	-1.26	-1.43 (inactive)	0.366 (inactive)	0.766 (inactive)
O=C1O[C@@H](c2ccccc2)[C@@H](c2ccccc2)N2[C@@H](c3ccccc3OCCO)[C@]3(C(=O)Nc4ccc(C#CCCO)cc43)[C@@H](C(=O)NC[C@H](O)c3ccccc3)[C@H]12	0.798 (inactive)	0.816	-1.81	-3.98 (inactive)	0.0469 (inactive)	0.144 (inactive)

SMILES	composite z-score [1]	composite z-score [2]	z-score [3]	z-score [4]	z-score [5]	z-score [6]
O=C(NCC(O)CO)C1N=C(c2ccc(OCCCO)cc2)N(c2ccccc2)O1 (stereo not drawn)	0.654 (inactive)	0.801	-0.284	-2.55 (inactive)	-0.195 (inactive)	-0.257 (inactive)
COc1ccc([Si](C)(C)[C@@H]2[C@@H](CC(=O)N3Cc4ccccc4C[C@H]3CO)O[C@]3(C(=O)N(Cc4ccc(N5CCOC5=O)cc4)c4ccccc43)[C@H]2C)cc1	2.28 (inactive)	0.83	-1.82	-1.43 (inactive)	-0.262 (inactive)	-0.106 (inactive)
CCCNC(=O)[C@@]1(c2ccc([N+](=O)[O-])cc2)CC(=O)N(C(C)C)[C@@H]1c1ccc(CO)cc1	3.93 (inactive)	0.228	-0.379	-2.6 (inactive)	-0.102 (inactive)	-0.105 (inactive)
[N-]=[N+]=Nc1ccccc1C[C@]1(C(=O)N2CCOCC2)N=C(c2ccc(OCCCO)cc2)O[C@H]1c1ccccc1N=[N+]=[N-]	0.986 (inactive)	0.721	-2.32	-3.58 (inactive)	-1.46 (inactive)	-2.06 (inactive)
NC(=O)N1C(=O)C2C(C1=O)C1C=C(CCCO)C2C(c2ccc(CN3CCCC3)cc2)N1Cc1cc2c(cc1Br)OCO2 (stereo not drawn)	0.224 (inactive)	-0.0073	-0.459	-4.36 (inactive)	0.504 (inactive)	0.519 (inactive)
CC(C)N1C(=O)c2ccccc2[C@@H](C(=O)NCC(F)(F)F)[C@@H]1c1ccc(CO)cc1	-0.258 (inactive)	-0.245	0.872	-1.73 (inactive)	0.0626 (inactive)	0.11 (inactive)
O=C1C[C@@](C(=O)O)(c2ccc([N+](=O)[O-])cc2)[C@@H](c2ccc(CO)cc2)N1C1CCCCC1	0.803 (inactive)	0.73	-1.13	-4.33 (inactive)	-0.119 (inactive)	0.0584 (inactive)
O=C1[C@H]2C=C(I)[C@H](C[C@@H]2c2ccccc2)[C@@]12CO2	-0.432 (inactive)	-0.321	1.46	-1.96 (inactive)	-0.428 (inactive)	-0.0968 (inactive)
CO[C@H]1O[C@H](CO)[C@@H](OC(=O)Nc2ccc3c(c2)OCO3)[C@H](OC(=O)Nc2ccccc2-c2ccccc2)[C@H]1OC(=O)Nc1ccccc1-c1ccccc1	0.667 (inactive)	0.873	-1.92	-3.15 (inactive)	0.0165 (inactive)	0.444 (inactive)
CC(C)C[C@H]1NC(=O)C([C@@H](C)OCc2ccccc2)NC(=O)[C@@]23C(=O)N[C@@H](Cc4ccccc4)C2[C@H](C)[C@@]2(C)O[C@H]2C3/C=C/C/C=C\CNC1=O (stereo partly drawn)	0.304 (inactive)	0.22	-2.23	-6.86 (inactive)	-0.762 (inactive)	-0.732 (inactive)
COc1ccc(C(O)C2C=CC3C(=O)NC(=O)C3N2Nc2ccc(Cl)cc2Cl)c2ccccc12 (stereo not drawn)	1.62 (inactive)	0.687	-0.605	-2.99 (inactive)	-0.0602 (inactive)	0.175 (inactive)
O=C(NCc1ccccc1)[C@@H]1c2ccccc2C(=O)N(Cc2cc(C(F)(F)F)cc(C(F)(F)F)c2)[C@H]1c1ccc(CO)cc1	0.722 (inactive)	0.221	-1.2	-3.95 (inactive)	-0.0537 (inactive)	-0.101 (inactive)
O=C1OCCC=C[C@H]2OC34C=CCN(c5ccc6ccccc6c5)C(=O)[C@H]3N(CCO)C(=O)[C@@H]4C12 (stereo partly drawn)	0.263 (inactive)	0.569	-0.022	-5.62 (inactive)	0.8 (inactive)	0.163 (inactive)
COCCOC(=O)N1C(=O)[C@@]2(c3cc(C#CCCO)ccc31)[C@H](c1ccc(OCCO)cc1)N1[C@H](c3ccccc3)[C@H](c3ccccc3)OC(=O)[C@H]1[C@@H]2C(=O)N1CCCCCCC1	0.788 (inactive)	0.614	-2.1	-4.34 (inactive)	0.197 (inactive)	0.476 (inactive)
C=C(CCCC)/C(=C/C[C@H](OC(C)=O)c1cccc(OCCO)c1)c1cnc2ccccc2c1	-0.0697 (inactive)	0.0014	-2.57	-4.01 (inactive)	-0.549 (inactive)	-0.761 (inactive)
NC(=O)N1C(=O)C2C(C1=O)C1C=C(CCCO)C2C(C2CC2)N1Cc1sc2ccccc2c1Cl (stereo not drawn)	0.632 (inactive)	0.692	-0.672	-4.04 (inactive)	-0.273 (inactive)	-0.171 (inactive)
